Measurements from publication PMC5700166.

Columns and labels:
[1] = molecular target: T1, GST-Nv-NF-kB (Ser allele) (Nematostella vectensis, UniProt A7UNT2 2-411); test: protein-binding microarray (PBM); PBM: ~300 nM protein, 6 mM HEPES pH 7.8, 80 mM KCl, 0.5 mM EDTA, 0.5 mM EGTA, 6% glycerol, 35 ng/ul poly-dIdC, 1% milk, 1 h, room temperature; Ap Aiptasia and Nv Nematostella (sea anemones) / Co Capsaspora / Aq Amphimedon (sponge) / Dm Drosophila / Hu human; RHD is the Rel homology domain; high values mean tight binding; conditions: dsDNA, one strand shown
T1 sequence: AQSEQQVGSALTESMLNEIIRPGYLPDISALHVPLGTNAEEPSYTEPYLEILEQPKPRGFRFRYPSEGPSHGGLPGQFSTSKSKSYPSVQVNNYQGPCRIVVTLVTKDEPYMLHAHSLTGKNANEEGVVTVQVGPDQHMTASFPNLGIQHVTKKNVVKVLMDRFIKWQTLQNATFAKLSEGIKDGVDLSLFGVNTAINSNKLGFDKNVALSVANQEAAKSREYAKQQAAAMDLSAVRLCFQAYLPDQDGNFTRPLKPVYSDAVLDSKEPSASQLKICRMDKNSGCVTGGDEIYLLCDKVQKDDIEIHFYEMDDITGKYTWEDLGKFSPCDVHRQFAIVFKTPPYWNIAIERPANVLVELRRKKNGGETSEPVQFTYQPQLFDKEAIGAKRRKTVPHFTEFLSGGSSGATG

[2] = molecular target: GST-Hu-p50 (Homo sapiens, UniProt P19838 7-356); test: as above; conditions: dsDNA, one strand shown
Chain of GST-Hu-p50 (P19838 7-356): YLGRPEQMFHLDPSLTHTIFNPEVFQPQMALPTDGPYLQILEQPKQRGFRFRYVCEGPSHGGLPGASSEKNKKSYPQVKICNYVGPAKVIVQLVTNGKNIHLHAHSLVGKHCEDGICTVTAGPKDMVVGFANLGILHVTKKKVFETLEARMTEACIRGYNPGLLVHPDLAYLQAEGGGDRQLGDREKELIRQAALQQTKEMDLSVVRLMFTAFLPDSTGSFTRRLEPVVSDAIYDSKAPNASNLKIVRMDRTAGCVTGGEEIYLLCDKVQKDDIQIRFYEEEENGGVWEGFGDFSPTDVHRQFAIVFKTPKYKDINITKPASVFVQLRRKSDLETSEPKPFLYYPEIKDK

Sequence | binding signal [1] | binding signal [2]
CCGATTAACATCAACCACCCCCCTGATGTTAATCGGGTCTTGATTCGCTTGACGCTGCTG | 3.31 z-score | 4.14 z-score
CCGATTAACATCAGACCTCCCCCTGATGTTAATCGGGTCTTGATTCGCTTGACGCTGCTG | 4.4 z-score | 3.87 z-score
CCGATTAACATCAGGGGTTCACCTGATGTTAATCGGGTCTTGATTCGCTTGACGCTGCTG | 3.04 z-score | 3.78 z-score
CCGATTAACATCACGGGATTTCCTGATGTTAATCGGGTCTTGATTCGCTTGACGCTGCTG | 3.47 z-score | 3.82 z-score
CCGATTAACATCACTAAATTCCCTGATGTTAATCGGGTCTTGATTCGCTTGACGCTGCTG | 5.8 z-score | 4.08 z-score
CCGATTAACATCAATGGGAATTCTGATGTTAATCGGGTCTTGATTCGCTTGACGCTGCTG | 4.57 z-score | 3.4 z-score
CCGATTAACATCAAAATTCCCAATGATGTTAATCGGGTCTTGATTCGCTTGACGCTGCTG | 4.95 z-score | 4.21 z-score
CCGATTAACATCAGGCAAATCCCTGATGTTAATCGGGTCTTGATTCGCTTGACGCTGCTG | 1.09 z-score | 1.9 z-score
CCGATTAACATCAGGGGGGCACCTGATGTTAATCGGGTCTTGATTCGCTTGACGCTGCTG | 2 z-score | 3.33 z-score
CCGATTAACATCACGCAATTCCCTGATGTTAATCGGGTCTTGATTCGCTTGACGCTGCTG | 4.54 z-score | 2.87 z-score
CCGATTAACATCACTGGGAATTCTGATGTTAATCGGGTCTTGATTCGCTTGACGCTGCTG | 3 z-score | 3.22 z-score
CCGATTAACATCACTGGGAAAACTGATGTTAATCGGGTCTTGATTCGCTTGACGCTGCTG | 3.57 z-score | 2.39 z-score
CCGATTAACATCAGGGAATCCTATGATGTTAATCGGGTCTTGATTCGCTTGACGCTGCTG | 4.4 z-score | 2.72 z-score
CCGATTAACATCAGGGGGTAGAATGATGTTAATCGGGTCTTGATTCGCTTGACGCTGCTG | 4.04 z-score | 3.9 z-score
